This is an account of results in PubChem BioAssay (NCI).

About 79,000 compounds went through this panel and 15% of them were active in at least one assay; those are over-represented in the sample as a whole. Unmarked numbers belong to inactive results. Activity calls are given as the source filed them. Cut-off read from the data, not from the text of the source: active = growth inhibition above about 70%; inactive = the rest.

A short description of test [1]: NCI Yeast Anticancer Drug Screen. Data for the rad50 strain (AID 155).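 Note: 0% = growth of vehicle-only cultures of the same strain.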 The settings on record: S. cerevisiae rad50 strain growth inhibition; at 50.0 µM; hits give high values. The essentials:
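Compounds were tested on a yeast strain with an engineered DNA damage repair alteration; the reported value is growth inhibition normalised to vehicle treatment.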

A short description of test [2]: NCI Yeast Anticancer Drug Screen. Data for the mec2-1 strain (AID 157). The note with it: S. cerevisiae mec2-1 strain, at 50.0 µM, hits give high values. The method, boiled down: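 mec2-1 yeast strain, carrying an alteration in DNA damage repair or cell cycle control, was exposed to compounds; growth inhibition was measured relative to vehicle-treated controls.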
A short description of test [3]: NCI Yeast Anticancer Drug Screen. Data for the sgs1 mgt1 strain (AID 161).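 Note: 0% = growth of cultures given vehicle only.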 The note with it: S. cerevisiae sgs1 mgt1 strain, at 50.0 µM, hits give high values. The essentials: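 This yeast growth screen uses a strain with defined DNA-repair lesions; compound-treated growth is compared with vehicle-treated growth.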
Test [4] in a line: NCI Yeast Anticancer Drug Screen. Data for the cln2 rad14 strain (AID 165).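 Note: 0% = growth equal to vehicle treated cultures.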 The note with it: S. cerevisiae cln2 rad14 strain, at 50.0 µM, hits give high values. The method, boiled down: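 Yeast carrying cln2 and rad14 alterations (cell cycle control and DNA damage repair) were exposed to compounds. Growth inhibition was measured against vehicle-treated controls.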
A short description of test [5]: NCI Yeast Anticancer Drug Screen. Data for the bub3 strain (AID 167). The note with it: S. cerevisiae bub3 mutant strain, at 50.0 µM, hits give high values. The method, boiled down:
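Growth of a checkpoint-deficient yeast mutant is measured after compound exposure. Values represent inhibition relative to vehicle.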

A short description of test [6]: NCI Yeast Anticancer Drug Screen. Data for the mlh1 rad18 strain (AID 175). The note with it: S. cerevisiae mlh1 rad18 strain growth inhibition; at 50.0 µM; hits give high values. The method, boiled down: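 Growth inhibition of the yeast strain was measured after compound exposure and expressed relative to vehicle-treated controls. The strain carries defined defects in DNA damage repair.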

With `c1ccc(C2SCCCS2)cc1`, the growth inhibition in test [1] is 33.2%; in test [2] it was 5.25%; in test [3], 17.8%; in test [4] it was 18.4%; in test [5], -4.5%; in test [6], 18.4%.

On to `CCCC(F)C(=O)OCC` (centres undefined), for which the growth inhibition is 11.5% in test [1]; -6.35% in test [2]; 5.4% in test [3]; -9.35% in test [4]; 10% in test [5]; 0.3% in test [6].

In the case of `CCCCCCCCCCCCCCCCCC(=O)NCC[N+](C)(C)C`, the growth inhibition in test [1] is 99% (active); in test [2], 99.5% (active); in test [3] it was 99.4% (active); in test [4], 98.8% (active); in test [5], 98.8% (active); in test [6], 99.2% (active).

Turning to `CCOC(=O)C(C(=O)CC(C)C)C(C)C` (centres undefined), the growth inhibition in test [1] was -15.9%; in test [2], -25.2%; in test [3], 1.1%; in test [4], -30.4%; in test [5], 2.95%; in test [6] it was -5.7%.

For the compound `c1ccc(C2Nc3ccccc3C3OCCCC23)cc1` (centres undefined), the growth inhibition in test [1] is 2.35%; in test [2], -4.3%; in test [3], 9.8%; in test [4], -9.4%; in test [5], -20.6%; in test [6], 1.7%.

Turning to `Cn1c([N+](=O)[O-])cnc1COc1ccc(NC(=O)CN2CCOCC2)cc1`, the growth inhibition in test [1] was 27%; in test [2], 1.05%; in test [3], 19.9%; in test [4], 33.2%; in test [5], 10.3%; in test [6] it was 18.2%.

As for `N#CSC1CCCCC1SC#N` (centres undefined), the growth inhibition in test [1] was 11.3%; in test [2], 5.8%; in test [3] it was 7.35%; in test [4], -13.7%; in test [5], -2.55%; in test [6] it was 5.6%.

In the case of `OCN(CO)c1ccc2c(c1)Cc1cc(Cl)ccc1-2`, the growth inhibition is 0.35% in test [1]; -24.1% in test [2]; -2.2% in test [3]; 22.4% in test [4]; 13.1% in test [5]; 12.7% in test [6].

Consider `N#CC12CC=C(c3ccccc3)N=C1NC(c1ccccc1)=CC2` (centres undefined), for which the growth inhibition is -25.9% in test [1]; -35.5% in test [2]; -31.7% in test [3]; -38.4% in test [4]; -1.65% in test [5]; -34.1% in test [6].

Take `NC(=O)c1cn2ccccc2c1[N+](=O)[O-]`: the growth inhibition in test [1] was 8.25%; in test [2], 27.6%; in test [3] it was 3.35%; in test [4], -20.2%; in test [5], 2.8%; in test [6] it was 5.2%.

Take `Cc1cc(N(CCC#N)S(=O)(=O)c2ccccc2)ccc1C=O`: the growth inhibition in test [1] is 25.9%; in test [2], -34.1%; in test [3], 13.9%; in test [4], -9.05%; in test [5] it was -9.15%; in test [6] it was -4.15%.

As to `CC(=O)C1CC(CCC2([N+](=O)[O-])CCC(C)(O)C(C(C)=O)C2)([N+](=O)[O-])CCC1(C)O` (centres undefined), the growth inhibition was 3.3% in test [1]; 5.05% in test [2]; 6.7% in test [3]; 2.6% in test [4]; 12.3% in test [5]; 20.6% in test [6].

Consider `CCOC(=O)c1cnc(SCc2ccccc2)[nH]c1=O`, for which the growth inhibition in test [1] is -6.1%; in test [2], -9.8%; in test [3], -17.7%; in test [4], -3.7%; in test [5] it was -16.6%; in test [6], -13.3%.

Turning to `O=C(/C=C/c1ccccc1)NC(=S)Nc1cc(Cl)ccc1O`, the growth inhibition in test [1] is 2.55%; in test [2], 7.8%; in test [3] it was 6.25%; in test [4] it was 5.5%; in test [5], 12.7%; in test [6], 6.85%.

In the case of `CCC1=C(C)C(=O)OC1n1ccc(=O)[nH]c1=O` (centres undefined), the growth inhibition in test [1] is -11.6%; in test [2], -2.75%; in test [3], 2.8%; in test [4], -37%; in test [5] it was -5%; in test [6], -3.5%.

With `CC(=O)OCC(=O)[C@@]1(O)CC[C@H]2[C@@H]3CCC4=CC(=O)CC[C@]4(C)[C@H]3C(=O)C[C@@]21C`, the growth inhibition was -25.1% in test [1]; -23.6% in test [2]; -6.85% in test [3]; 4.2% in test [4]; -17.9% in test [5]; -21.3% in test [6].

Consider `CC1=C(c2ccccc2)C(c2ccccc2)c2ccccc21` (centres undefined), for which the growth inhibition in test [1] was 17.3%; in test [2], 26.7%; in test [3], 33.6%; in test [4], 51.4%; in test [5], 54.4%; in test [6], 85.6% (active).

Regarding `NC(N)=NS(=O)(=O)c1ccc(Nc2c3ccccc3nc3c(C(=O)Nc4ccc(S(N)(=O)=O)cc4)ccc(Cl)c23)cc1`, the growth inhibition in test [1] is -8.55%; in test [2], -2.1%; in test [3], -2.75%; in test [4], 29.8%; in test [5], -2.25%; in test [6], 7.85%.

On to `Clc1ccc(-c2cc3ccccc3[nH]2)cc1`, for which the growth inhibition in test [1] was 23.9%; in test [2] it was -3.3%; in test [3], -1.25%; in test [4], -32.4%; in test [5], 2.4%; in test [6], -5.05%.
